Bioassay records as filed in PubChem.
Most compounds without a hit are left out; they make up all but 3.8% or so of the library.
TrxR1 substrate – substrates of rat thioredoxin reductase 1; O89049; AID 588456; hit rate 0.01% among 390,000; purified TrxR1 substrate turnover, NADPH consumption readout; Potency, µM (top dose mostly 114 µM), for inactives: at the top dose activity change, negative = substrate turnover; further: nearly all actives have a fitted effect of over 50% in size
Target sequence (O89049 whole entry, looked up): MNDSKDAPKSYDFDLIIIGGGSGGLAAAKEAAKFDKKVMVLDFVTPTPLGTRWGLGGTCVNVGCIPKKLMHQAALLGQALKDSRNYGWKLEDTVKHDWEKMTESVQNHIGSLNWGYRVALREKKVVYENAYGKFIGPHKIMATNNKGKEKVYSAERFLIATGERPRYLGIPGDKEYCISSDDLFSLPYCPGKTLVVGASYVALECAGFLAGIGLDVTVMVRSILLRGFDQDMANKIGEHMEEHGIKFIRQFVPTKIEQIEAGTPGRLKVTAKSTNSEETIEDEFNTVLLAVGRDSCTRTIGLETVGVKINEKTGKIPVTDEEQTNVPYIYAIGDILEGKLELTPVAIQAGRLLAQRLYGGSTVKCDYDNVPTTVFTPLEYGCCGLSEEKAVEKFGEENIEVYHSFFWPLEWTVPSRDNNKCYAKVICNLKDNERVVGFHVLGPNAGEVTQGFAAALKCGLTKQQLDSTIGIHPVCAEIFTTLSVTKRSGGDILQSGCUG
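Rat TrxR1, dispensed at 90 nM, was prereduced with 400 uM NADPH (final) for 5 min at ~22 deg C, then incubated with compound 15 min before 400 uM selenite. A first-read NADPH fluorescence drop versus no-compound background flagged substrates.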
rTrxR1 inhibitor – blocks rat thioredoxin reductase 1. O89049. recombinant rTrxR1, NADPH fluorescence consumption, selenite substrate. Potency, µM (titrated, usually from 114 µM), without a hit: top-dose activity change, negative = inhibition, usual class: inhibitors. hit rate 1% among 390,000; further: nearly all actives have a fitted effect of over 65% in size
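Rat TrxR1 (90 nM in the dispensed reagent) was pre-reduced with 400 uM NADPH for 5 min at room temperature, then incubated with compound for 15 min. After 400 uM selenite was added, NADPH fluorescence (Ex 340/Em 450 nm) was followed for 8 min.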
Sfp PPTase inh – Sfp phosphopantetheinyl transferase inhibition | AID 1490 | Q9F4F7 | Biochemical Sfp PPTase activity, qHTS | hit rate 3.5% among 310,000 | Potency, µM, for the others: largest response in the series, negative = inhibition, usual class: inhibitors;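 further: the enzyme is Sfp with the accession as filed and its product quenches rhodamine fluorescence; 0% = enzyme reaction without inhibitor and -100% = no enzyme wells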
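Sfp 15 nM + cpd, 15 min RT; start w/ rhodamine-CoA 5 uM, BHQ-2-YbbR 12.5 uM (final); 50 mM Hepes pH 7.6, 10 mM MgCl2, 0.01% NP-40, 0.01% BSA; read 525/598 nm at 0 and 30 min.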
VDR inhibitor – vitamin D3 receptor (human) inhibition | P11473 | Potency, µM, for the others: max response, negative = inhibition, most hits filed as inhibitors | hit rate 0.93% among 400,000 | AID 504847 | VDR-SRC2-3 peptide fluorescence polarization, 2 h
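Signal is fluorescence polarization, reporting how far test compounds block the interaction of VDR with the SRC2-3 coregulator peptide after a 2 h room-temperature incubation.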
GCN5L2 inh – GCN5L2 (KAT2A) acetyltransferase inhibition; GCN5L2 HAT assay, ThioGlo1 CoA-SH fluorescence; hit rate 0.21% among 390,000; Potency, µM (series often up to 58.9 µM), for inactives: top-dose activity change, negative = inhibition, actives largely listed as inhibitors; AID 504327
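Titration-based screen in which CoA formation is detected via maleimide probe ThioGlo1 (50uM) turning fluorescent on thiol reaction; substrates H3(1-25) 75uM and acetyl-CoA 70uM, GCN5L2 20nM, 20 min incubation at room temperature.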
GLS inh – glutaminase GLS (human) inhibition. O94925. GLS enzymatic activity, qHTS titration. Potency, µM (highest dose often 45.5 µM), for inactives: at the top dose activity change, negative = inhibition, hits mostly inhibitors. hit rate 0.21% among 410,000. AID 624170
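hKGA; 45 mM KH2PO4 pH 8.2 + 0.02% Tween-20; cpd via pin tool; 1 mM Gln soln; GluOx/HRP/Amplex Red; RT 30 min; fluor. t0 & final.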
* marks the source's active call; other numbers are inactive results; ? = inconclusive; / = no result given; [ ] = another dose, or the depositor's remark. The call rests on the fitted dose curve; in most records, active means well fitted curve in the direction sought with a large enough effect; inconclusive means small, poorly fitted or top-dose-only effect, or another doubt; inactive means no such curve, though single readings can be large; an effect the other way counts as inactive or inconclusive. Unless noted, on the % scale 0 is the no-effect control and ±100 the full control effect; potency means the concentration at half of the fitted maximal effect.

SMILES	TrxR1 substrate	rTrxR1 inhibitor	Sfp PPTase inh	VDR inhibitor	GCN5L2 inh	GLS inh
Cn1ncc2nc(SCC(=O)Nc3ccc(Br)cc3F)n(Cc3ccccc3)c(=O)c21	-2%	19%	/	-14%	-4%	2%
CCN1CCN(C(c2ccccc2)c2c(O)cc(C)n(Cc3ccco3)c2=O)CC1 (stereo not drawn)	-4%[57.1 µM]	7.9µM*	/	-3%	-6%	8%
Nc1cc(S(=O)(=O)O)cc([N+](=O)[O-])c1O	0%[57.1 µM]	6%[57.1 µM]	79µM*	-9%	-6%	?
COc1ccc(C(=O)NC(=S)N2CCN(c3ccccc3OC)CC2)cc1OC	-1%	7%	?	-1%	-10%	8%
CCCNC(=O)C1(C)CCCN(CC(=O)c2ccccc2OC)C1 (stereo not drawn)	/	/	/	/	/	27%
O=C(NNC(=O)c1cccs1)Nc1cccc(Cl)c1	2%	16%	-4%	-1%	2%	-21%
C=C(C)CNC(=O)CCc1nnc(Cc2cccc(C(F)(F)F)c2)o1	2%	20%	21%	-9%	22%	0%
O=C(Nc1cccc(-c2csc(Nc3ccc(Cl)cc3)n2)c1)c1cc([N+](=O)[O-])cc(C(F)(F)F)c1	-2%	9%	26%	-23%	1%	7%
O=C(O)C1Nc2c(O)cccc2C2C=CCC12 (stereo not drawn)	-8%	35µM*	-19%	14%	-2%	13µM*
CCCCN(C(=O)CCC(=O)O)C1CC(=O)N(c2ccc(OCCC)cc2)C1=O (stereo not drawn)	5%	14%	12%	10%	-5%	-1%
Cc1ccc(NC(=S)N/N=C2\CC3CC=CC23)c(C)c1 (stereo not drawn)	-9%	?	32µM*	?	-18%	8%
N#C/C(=C\c1cccc(Cl)c1)C(=O)c1ccccc1	5%[57.1 µM]	11µM*	?	?	-17%	5%
CCSc1ccc(-c2ccco2)nn1	13%[57.1 µM]	?	14µM*	-12%	-17%	-7%
CCC(=O)Oc1ccc2c(c1)O/C(=C\c1ccco1)C2=O	-7%	79µM*	-13%	-21%	-6%	19%
COc1ccccc1C1Nc2cccc3cccc(c23)N1	1%	?	56µM*	-10%	-2%	6%
c1ccc(COc2ccc(OCCN3CCCCC3)cc2)cc1	-8%	-10%	50µM*	14%	-7%	11%
CCCCN(C)CC(O)Cn1cc(/C=C/C(=O)c2cccs2)c2ccccc21 (stereo not drawn)	0%	-14%	20µM*	-12%	-6%	8%
Cc1cnc(CNc2ncncc2-c2ccccc2CN(C)C)cn1	/	/	-64%	-10%	-17%	/
Cc1ccc2oc(C(=O)N(C)Cc3ccc(C)o3)c(C)c2c1	-5%	7.1µM*	10µM*	?	-16%	-3%
CCCCCCCCCn1c2c(c(=N)c3c1CCC3)CCCC2	-11%	-18%	45µM*	-5%	-1%	0%
COc1cccc(NC(=O)/C=C/c2ccccc2[N+](=O)[O-])c1	5%[57.1 µM]	5%[57.1 µM]	-15%	-6%	-3%	9%
CCN(CC)c1ccc(/C=N/Nc2nn[nH]n2)cc1	-5%	?	40µM*	-27%	-13%	27%
Cc1cc(C)cc(NC(=O)c2cc(C)nc3c2c(C)nn3-c2ccccc2)c1	41%	79µM*	/	-1%	43%	-6%
Oc1ccccc1/C=N/n1c(COc2ccccc2)n[nH]c1=S	7%[57.1 µM]	?	?	-2%	-17%	2%
CCOc1ccccc1N(C)C(=O)CCS(=O)(=O)c1ccc2c(c1)NC(=O)C(C)S2 (stereo not drawn)	-4%	71µM*	12%	?	-2%	55%
COCCCNC(=O)/C(C#N)=C/c1c(N2CCN(C)CC2)nc2ccccn2c1=O	92%	-14%	-3%	5%	-14%	14%
O=C(OCc1ccccc1)N1CCN(/[N+]([O-])=N/Oc2ccc([N+](=O)[O-])cc2[N+](=O)[O-])CC1	5%[0.457 µM]	?	/	/	/	/
O=C(CCc1nc2cccnc2n1-c1ccccc1)Nc1ccc(Cl)c(Cl)c1	-5%	15%	/	-22%	-6%	4%
CCOC(=O)c1cc(NC(=O)c2ccc(C)cc2)c(=O)oc1C(F)(F)F	-11%	-18%	6%	-9%	-4%	23%
COc1ccc(C2CC(c3cccs3)=NN2C(=O)CN2CCCCC2)cc1 (stereo not drawn)	-17%[57.1 µM]	14%[57.1 µM]	22%	11%	-9%	-5%
